From PubChem
Only some compounds are listed: those with a hit (about 2.9% of all), similar ones and a draw of the others.
ADAM10 inh: human ADAM10 inhibitors, primary screen, biochemical, QFRET, HTS. recombinant ADAM10, EDANS/DABCYL FRET peptide cleavage, 3 h. actives 0.62% (n = 370,000). Disintegrin and metalloproteinase domain-containing protein 10 (Homo sapiens), O14672. inhibition, % at 7 µM. AID 720582, 2013;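 active = inhibition above a per-campaign cutoff equal to the mean of compounds falling between control-based bounds plus 3 SD, cut at about 20% in these data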
ADAM17 inh: ADAM17 inhibitors, primary screen, biochemical, QFRET. Disintegrin and metalloproteinase domain-containing protein 17 (Homo sapiens), P78536. recombinant ADAM17, EDANS/DABCYL FRET peptide cleavage. inhibition, % at 6.95 µM. actives 0.83% (n = 370,000). AID 720648, 2013;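 active = inhibition above the mean of compounds lying between control limits plus 3 SD, set per campaign, cut at about 8.5% in these data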
Target sequence (P78536 215-824 limits assumed): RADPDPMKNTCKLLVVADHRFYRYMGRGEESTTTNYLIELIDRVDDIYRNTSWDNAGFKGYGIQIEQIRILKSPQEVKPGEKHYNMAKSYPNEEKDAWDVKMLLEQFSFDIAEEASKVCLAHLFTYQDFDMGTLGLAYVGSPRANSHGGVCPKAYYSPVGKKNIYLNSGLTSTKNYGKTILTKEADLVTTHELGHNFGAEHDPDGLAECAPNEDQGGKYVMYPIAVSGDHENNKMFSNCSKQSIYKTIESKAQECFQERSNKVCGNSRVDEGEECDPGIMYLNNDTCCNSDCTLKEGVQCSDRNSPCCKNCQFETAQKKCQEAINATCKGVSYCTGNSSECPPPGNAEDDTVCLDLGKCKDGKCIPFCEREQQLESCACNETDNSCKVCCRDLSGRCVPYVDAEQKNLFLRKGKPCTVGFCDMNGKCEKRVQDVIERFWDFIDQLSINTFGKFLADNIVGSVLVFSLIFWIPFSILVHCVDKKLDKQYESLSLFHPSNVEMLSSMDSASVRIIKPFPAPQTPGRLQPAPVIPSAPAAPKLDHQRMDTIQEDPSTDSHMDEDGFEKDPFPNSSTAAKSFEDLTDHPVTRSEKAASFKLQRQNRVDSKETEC
KLK7 zymogen act: proKLK7 zymogen activators, primary screen, biochemical, fluorescence intensity. purified proKLK7, EDANS-DABCYL substrate fluorescence; 100% is mature enzyme control, 0% vehicle. activation, % at 7 µM. actives 0.9% (n = 370,000). AID 652039, 2013;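 active = activation above the mean of all tested compounds plus 3 SD, computed per campaign excluding outliers beyond control limits, cut at about 13% in these data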
PLCg1 inh: PLC-gamma1 enzyme inhibitors, primary screen, biochemical, fluorescence, purified enzyme | 1-phosphatidylinositol 4,5-bisphosphate phosphodiesterase gamma-1 (Homo sapiens), P19174 | actives 0.84% (n = 370,000) | AID 720700, 2013 | inhibition, % at 12.2 µM | fluorogenic substrate; in the data active = inhibition above about 9.5%
PLCb3 inh: human PLC-beta3 inhibitors, primary screen, biochemical, fluorescence; 1-phosphatidylinositol 4,5-bisphosphate phosphodiesterase beta-3 (Homo sapiens), Q01970; Purified PLC-beta3, fluorogenic substrate; inhibition, % at 12.2 µM; actives 0.18% (n = 370,000); AID 720704, 2013
ADAM10 confirm: human ADAM10 inhibitors, confirmation, biochemical, QFRET, triplicate; shares compounds with ADAM10 inh; ADAM10 QFRET peptide cleavage, EDANS fluorescence; inhibition, % at 6.95 µM; actives 1% (n = 2,100); AID 743208, 2013;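 active = inhibition above about 20% chosen separately for each screening run, limit read from the data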
ADAM17 counter: ADAM17 inhibitors, counter-screen for ADAM10 exosite inhibitor project, biochemical, QFRET, high throughput. shares compounds with ADAM10 inh. ADAM17 QFRET peptide cleavage, EDANS fluorescence. inhibition, % at 6.95 µM. actives 0.5% (n = 2,100);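 active = mean triplicate inhibition above the solvent-only control wells' mean plus 3 SD, cut at about 12% in these data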
ADAM10 counter: ADAM10 inhibitors, counter-screen for ADAM17 exosite inhibitor project, biochemical, FRET, human ADAM10; shares compounds with ADAM17 inh; recombinant ADAM10, EDANS/DABCYL FRET peptide cleavage, 3 h; inhibition, % at 6.95 µM; actives 47% (n = 2,900); AID 743256, 2014;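 active = mean inhibition over the triplicate runs exceeds the activity threshold set in the earlier primary screen, cut at about 20% in these data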
ADAM17 confirm: ADAM17 inhibitors, hit retest, confirmation, biochemical, QFRET peptide cleavage; inhibition, % at 6.95 µM; AID 743257, 2014; shares compounds with ADAM17 inh; actives 65% (n = 2,900); recombinant ADAM17, EDANS/DABCYL QFRET peptide cleavage;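 active = mean inhibition across replicates above the hit cutoff set in the primary screen, cut at about 8.5% in these data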
PLCg1 ctr: PLC-gamma1 enzyme inhibitors, counter-screen for PLC-beta3 inhibitor project, biochemical, fluorescence; actives 3.1% (n = 3,300); purified PLC-gamma1, fluorogenic substrate; shares compounds with PLCg1 inh; inhibition, % at 12.3 µM; in the data active = inhibition above about 9.5%
PLCbeta3 conf: PLC-beta3 inhibitor confirmation, biochemical, fluorescence, purified enzyme; inhibition, % at 12.3 µM; shares compounds with PLCg1 inh; fluorogenic substrate fluorescence; actives 1% (n = 3,300)
Large screens that a line does not name were inactive (follow-up assays come after a bar, where shown). Rule as the data show it, unless noted: active = inhibition above about 11%; inactive = the rest.

COc1ccc(OCC(=O)N2CCN(Cc3ccc(SC)cc3)CC2)cc1	none
COCC(C)OC(=O)c1c(N)n(Cc2ccco2)c2nc3ccccc3nc12 (stereo not given)	none
COC(=O)C1(N(C)c2ccccc2)CCN(Cc2ccccc2)CC1	none
Cc1cc(N2CCNC[C@@H]2C)ccc1N1CC[C@@H](O)C1	none
COC(=O)C1=C(c2ccccc2OCc2ccccc2)C[C@@H]2CC[C@H]1N2C(=O)NCc1cccc(F)c1	none
O=C(NN=Cc1ccc(N(CCCl)CCCl)cc1)C(=O)c1c[nH]c2ccccc12	ADAM17 inh 15 | ADAM10 counter inactive | ADAM17 confirm 13
COC(=O)C1=C(c2ccc(OC(F)(F)F)cc2)C[C@@H]2CC[C@H]1N2C(=O)NCc1cc(C)oc1C(F)(F)F	ADAM17 inh 11 | ADAM10 counter 29 | ADAM17 confirm 15
Cc1ccc(Cn2nnnc2CN2CCC(n3nnc4cc(C)ccc43)CC2)cc1	ADAM17 inh 9.3 | ADAM10 counter inactive | ADAM17 confirm inactive
CC(=O)NNC(=O)CN1C(=O)CN=C(c2ccccc2)c2cc(Br)ccc21	none
CCC(=O)N1CCN(CCN=Cc2c(O)n(C)c(=O)n(C)c2=O)CC1	none
CN(C)CC1CSCCC1(O)c1ccc(Cl)cc1 (stereo not given)	none
CN1OC[C@@H]2CN3C4(C[C@@H]21)c1ccccc1C3(c1ccccc1)c1ccccc14	none
COc1ccc(OCC(=O)Nc2ccc(Cl)cc2C(=O)c2ccccc2)cc1	ADAM17 inh 9.1 | ADAM10 counter inactive | ADAM17 confirm inactive
COC(=O)C1=C(c2ccccc2OCc2ccccc2)C[C@@H]2CC[C@H]1N2C(=O)NCc1ccc(Cl)cc1	ADAM17 inh 9.7 | ADAM10 counter inactive | ADAM17 confirm 11
CN1C(=O)[C@@]23C[C@]4(c5c[nH]c6ccccc56)c5ccccc5N(S(=O)(=O)c5ccccc5)[C@@H]4N2C(=O)[C@@H]1SS3	none (no result: KLK7 zymogen act)
COC(=O)C1=C(C(=O)OC)C2c3ccccc3C1c1ccccc12	ADAM17 inh 11 | ADAM10 counter inactive | ADAM17 confirm inactive
COc1ccc(C(c2nnnn2Cc2ccccc2)N2CCC3(CC2)C(=O)NCN3c2ccccc2)cc1 (stereo not given)	none
O=P(NS(=O)(=O)c1ccccc1)(Oc1ccccc1)Oc1ccccc1	ADAM17 inh 8.7 | ADAM10 counter inactive | ADAM17 confirm inactive
Oc1ccc(Cl)cc1Cc1ccccc1	ADAM17 inh 8.7 | ADAM10 counter inactive | ADAM17 confirm inactive
COC(=O)C1=C(c2cccc(C#N)c2)C[C@@H]2CC[C@H]1N2C(=O)NCCNC(C)=O	none
O=C(NN=Cc1ccc(N(CCCl)CCCl)cc1)c1cc(=O)[nH]c(=O)[nH]1	none
O=[N+]([O-])c1cccc(O)c1	none
CCOC(=O)C(O)(c1ccc(NC(=S)NC(=O)c2ccc(Cl)cc2Cl)c(C)c1)C(F)(F)F (stereo not given)	ADAM10 inh 29, ADAM17 inh 15 | ADAM10 counter 47 | ADAM17 confirm 23
CCC(C)C1NC(=O)C(NC(=O)C(CC(C)C)N(C)C(=O)C2CCCN2C(=O)C(C)O)C(C)OC(=O)C(Cc2ccc(OC)cc2)N(C)C(=O)C2CCCN2C(=O)C(CC(C)C)NC(=O)[C@H](C)C(=O)[C@H](C(C)C)OC(=O)CC1O (stereo not given in full)	ADAM10 inh 26, ADAM17 inh 12, PLCg1 inh 18 | ADAM10 confirm inactive | ADAM17 counter inactive | ADAM10 counter inactive | ADAM17 confirm inactive | PLCg1 ctr inactive | PLCbeta3 conf inactive
CCOC(=O)C(O)(c1ccc(NC(=S)NC(=O)c2ccc(Cl)cc2Cl)cc1)C(F)(F)F (stereo not given)	ADAM17 inh 9.6 | ADAM10 counter 24 | ADAM17 confirm 14
COC(=O)C1=C(c2ccc(C(C)=O)cc2)C[C@@H]2CC[C@H]1N2C(=O)N1CCC(C)CC1	none
S=C(NCCc1ccccc1)N1Cc2ccc(Br)cc2-n2nncc2C1	ADAM17 inh 11 | ADAM10 counter 25 | ADAM17 confirm 14
COC(=O)C1=C(c2ccc(-c3ccccc3)c(F)c2)C[C@@H]2CC[C@H]1N2C(=O)NCCc1ccccc1	ADAM17 inh 9.0 | ADAM10 counter inactive | ADAM17 confirm inactive
COc1ccc(-c2cc(=Nc3ccccc3)c3cc(C)ccc3o2)cc1	none
CCC(c1nnnn1Cc1ccccc1)N1CCC2(CC1)C(=O)NCN2c1ccccc1 (stereo not given)	ADAM17 inh 10 | ADAM10 counter inactive | ADAM17 confirm 12
COC(=O)C1=C(c2ccc(OC(F)(F)F)cc2)C[C@@H]2CC[C@H]1N2C(=O)NCc1cccc2ccccc12	ADAM10 inh 30, ADAM17 inh 8.7 | ADAM10 counter 21 | ADAM17 confirm 10
COC(=O)C1=C(c2ccccc2OCc2ccccc2)C[C@@H]2CC[C@H]1N2C(=O)NCc1ccc(OC)c(OC)c1	ADAM17 inh 12 | ADAM10 counter inactive | ADAM17 confirm inactive
